The source of these data is PubChem BioAssay (NCATS).

Molecules are shown by their SMILES. Where “and” joins values, the source holds several entries; their conditions need not be identical. Equal entries are not always repeated. Results filed as inconclusive are left out. Calls of active or inactive are those of the source. Unless noted, calls come from the whole dose curve; as a rule, active = well fitted curve in the direction sought with a large enough effect; inconclusive = small, poorly fitted or top-dose-only effect, or another doubt; inactive = no such curve, though single readings can be large; an effect the other way counts as inactive or inconclusive.

In test [1] the target is Tyrosine-protein kinase Yes (Homo sapiens) (UniProt P07947). Nature of the test: qHTS for small molecule inhibitors of Yes1 kinase: Primary Screen (AID 686947). Note: nearly all actives have a fitted effect of over 60% in size. Note: potency is the fitted concentration of half-maximal effect. In outline: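 In this qHTS format, inhibition is expressed relative to DMSO controls with enzyme (maximum) and without enzyme (minimum). The 60 min room-temperature reaction uses 0.1 mM ATP, with ADP detected by luminescence.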

The nature of test [2]: qHTS Assay for Identifying Gametocytocidal Compounds (AID 743244).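 Note: % is set by controls: 0 for no effect and ±100 for the full control effect; actives lower the fluorescent signal which means gametocytes are killed.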 Particulars: P. falciparum 3D7 stage III-V gametocytes, alamarBlue, 72 h; max response: stronger effect = lower value. The procedure, abridged:
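Late gametocytes (III–V), P. falciparum 3D7; 72 h drug, then 24 h alamarBlue; resazurin reduction read by fluorescence.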
Background: In qHTS, concentration-response curves come from the screen itself.

Test [3] is described as follows: qHTS profiling for inhibitors of Plasmodium falciparum (3D7) proliferation (AID 743322; call rule not given here;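 note: infected erythrocytes exposed to compound for 72 h before lysis; 100% = DMSO vehicle wells and 0% = 0.29 µM artemisinin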). Particulars: P. falciparum 3D7 proliferation; at 28.7 µM (top of the series) unless noted. In outline: (§1)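 Parasite DNA was quantified by SYBR Green I fluorescence (ex 485, em 535 nm) after overnight lysis in saponin/Triton buffer at room temperature. Cultures at 0.3% parasitemia and 2.5% hematocrit were first exposed to compound for 72 h at 37 C; signals were normalised to artemisinin (0.29 uM) and vehicle wells.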

A short description of test [4]: qHTS profiling for inhibitors of Plasmodium falciparum (DD2) proliferation (AID 743323; call rule not given here). The settings on record: lower = more inhibition; at 28.7 µM (top of the series) unless noted. The procedure, abridged: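 P. falciparum Dd2-infected erythrocytes (0.3% parasitemia, 2.5% hematocrit) exposed 72 h at 37 C, 5% CO2. Lysis with SYBR Green, overnight at room temperature, fluorescence 485/535 nm; normalized to 0.29 uM artemisinin and DMSO.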

A short description of test [5]: qHTS profiling for inhibitors of Plasmodium falciparum (HB3) proliferation (AID 743324).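 Note: 100% = DMSO vehicle wells and 0% = artemisinin-treated control wells.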 Particulars: Plasmodium falciparum HB3 blood-stage proliferation; at 28.7 µM (top of the series) unless noted. In outline: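 SYBR Green fluorescence (485 ex/535 em) of lysed cultures, incubated overnight at room temperature in the dark, quantifies parasite DNA. Infected erythrocytes at 0.3% parasitemia and 2.5% hematocrit were exposed 72 h; values normalized to DMSO and 0.29 uM artemisinin controls.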

Test [6] in a line: qHTS profiling of the MIPE4 collection as inhibitors of Plasmodium falciparum (3D7) proliferation (AID 743344; call rule not given here;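 note: scaled between DMSO vehicle wells and 0.29 µM artemisinin as full inhibition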). The settings on record: P. falciparum 3D7 in erythrocytes, SYBR Green DNA fluorescence, 72 h; at 28.5 µM (top of the series) unless noted. The procedure, abridged: as §1
Test [7] has as its target Peroxisome proliferator-activated receptor alpha (Homo sapiens) (UniProt Q07869). Kind of test: qHTS assay for small molecule agonists of the peroxisome proliferator-activated receptor alpha (PPARalpha) signaling pathway (AID 651778). Note: % of control where 0% means no effect. The settings on record: PathHunter PPARalpha complementation, chemiluminescence, 6 h; stronger effect = higher value. The procedure, abridged: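 Chemiluminescence from complemented enzyme reported PPARalpha activation in cells after 6 hr of compound treatment at 37 C. The detection reagent was incubated for 60 min at room temperature, and compounds were scored as agonists.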

Test [8] addresses Nuclear receptor ROR-gamma (Homo sapiens) (UniProt P51449). Kind of test: qHTS assay for small molecule antagonists of the retinoid-related orphan receptor gamma (ROR-gamma) signaling pathway (AID 651802).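 Note: CHO cells with doxycycline-induced ROR-gamma expression; luciferase reporter luminescence driven by ROR response element; % is set by controls: 0 for no effect and ±100 for the full control effect; nearly all actives have a fitted effect of over 60% in size.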 In outline:
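Luciferase read-out: ONE-Glo luminescence after 30 min at room temperature, following 16hr doxycycline induction at 37C, 5% CO2 of CHO cells with TET-inducible ROR and RORE-LUC reporter; decreased luminescence = reduced reporter activity.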

Test [9] in a line: qHTS assay for small molecule agonists of the antioxidant response element (ARE) signaling pathway measured by Nrf2-dependant transcriptional activity (AID 720636; active = well fitted curve in the direction sought with a large enough effect in the repeat runs; an effect the other way counts as inactive or inconclusive;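 note: HepG2 cells with an ARE-driven luciferase reporter; % of control where 0% means no effect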). The procedure, abridged:
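In HepG2 cells engineered with an Nrf2-responsive luciferase gene, ARE induction was quantified as luminescence after 16 hr compound treatment at 37 C.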

Test [10] in a line: qHTS assay for small molecule antagonists of the retinoid-related orphan receptor gamma (ROR-gamma) signaling pathway - cell viability counter screen (AID 720652; active = well fitted curve in the direction sought with a large enough effect in the repeat runs; an effect the other way counts as inactive or inconclusive;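 note: CHO reporter cells with doxycycline-induced ROR-gamma expression; compound exposure lasted 16 hr before ATP read; % is set by controls: 0 for no effect and ±100 for the full control effect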). In outline:
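CHO RORE-LUC/TET-ROR line, 1,000 cells/well, 37 C 5% CO2 5 hr; cpd or DMSO + doxycycline induction, 16 hr. CellTiter-Glo, 30 min RT, luminescence = ATP content.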

Test [11] can be described thus: qHTS assay for small molecule agonists of the antioxidant response element (ARE) signaling pathway measured by Nrf2-dependant transcriptional activity - cell viability counter screen (AID 720653; active = well fitted curve in the direction sought with a large enough effect in the repeat runs; an effect the other way counts as inactive or inconclusive; note: % is set by controls: 0 for no effect and ±100 for the full control effect). The settings on record: ARE-bla HepG2 viability, CellTiter-Glo ATP luminescence, 16 h; max response: stronger effect = lower value. In outline: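 Cytotoxicity counter screen: intracellular ATP quantified by CellTiter-Glo luminescence in the same ARE-bla HepG2 plates, after 16 h compound exposure and a 2 h beta-lactamase substrate step.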

Test [12] in a line: qHTS assay for cell viability of HEK293 cells (AID 743288). For max response: % is set by controls: 0 for no effect and ±100 for the full control effect. Note: nearly all actives have a fitted effect of over 50% in size. Note: potency is the fitted concentration of half-maximal effect. Particulars: ATP luminescence (CellTiter-Glo), 18 h; max response: stronger effect = lower value. In outline:
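After 18 h compound exposure at 37 C, parental HEK293 cells (2,000/well) are lysed with CellTiter-Glo and luminescence is read following 30 min at room temperature.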

Test [13] in a line: qHTS assay for cell viability of the p53RE-bla HCT-116 cell line (AID 743292). Note: nearly all actives have a fitted effect of over 55% in size. Note: potency is the fitted concentration of half-maximal effect. In outline: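 Intracellular ATP of p53RE-bla HCT-116 cells measured by luciferase luminescence following 16 h compound incubation at 37 C; DMSO-only wells served as vehicle controls.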
For test [14], the target named is Arylsulfatase A (Homo sapiens) (UniProt P15289). Kind of test: qHTS screen for enhancers of Arylsulfatase A (ASA1): LOPAC Validation Assay (AID 720538). Note: 0% is about no effect. In outline: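 SV40-transformed skin fibroblasts from an MLD patient (ASA-I179S) were treated with compounds for 48h at 37 degree C, then lysed with 0.5mM pNCS final substrate for 14h at room temperature; NaOH stop, fluorescence read (Ex=525 nm; Em=598 nm).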

The nature of test [15]: qHTS for compounds that reverse cellular toxicity of Amyloid beta (A-beta) peptide in yeast: LOPAC Validation Assay (AID 720559).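 Note: plate controls were DMSO for no effect and equimolar ferric chloride plus clioquinol rescue for full effect.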 The procedure, abridged: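 Yeast cells expressing toxic A-beta were combined with pinned compounds in growth medium and incubated 48 hr at 30 C. Growth was read as absorbance at 600 nm and normalized to DMSO and to an equimolar FeCl3/clioquinol positive control.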

Test [16] can be described thus: qHTS for Activators of Parkin Expression: LOPAC Validation Assay (NLuc Reporter) (AID 720572). The procedure, abridged:
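Compound effects on Parkin promoter activity were measured as NanoLuc luminescence after 24 h at 37 C. The neuronal reporter line also carried FLuc, which was read first. LOPAC compounds were tested at 7 concentrations, with normalization to DMSO (0%) and positive control (100%).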

A short description of test [17]: qHTS for Activators of Parkin Expression: LOPAC Validation Assay (FLuc Reporter) (AID 720573). The procedure, abridged:
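Neuronal cell line stably carrying FLuc/NLuc coincidence reporter under Parkin promoter; cells plated 24 h, then compounds added in 7-point dose response for 24 h at 37 C. FLuc luminescence read; normalized to DMSO and positive control (100%).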

The target of test [18] is T1, Hexokinase-4 (Homo sapiens) + Glucokinase regulatory protein (Homo sapiens) (UniProt P35557+Q14397). Kind of test: qHTS assay for inhibitors of recombinant human GCK-GKRP interaction: Diaphorase-coupled assay (AID 743205). The procedure, abridged:
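GST-GCK (10 nM) with FLAG-GKRP (10 nM), 5 mM glucose and 0.4 mM ATP in pH 7.6 Hepes; compounds preincubated 20 min with substrate. G6PDH/diaphorase coupling converts resazurin to resorufin, read kinetically (ex 525/em 590 nm) for 30 min.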

Test [19] concerns the target T1, Hexokinase-4 (Homo sapiens) + Glucokinase regulatory protein (Homo sapiens). Nature of the test: qHTS assay for inhibitors of recombinant human GCK-GKRP interaction: ADP-Glo assay (AID 743206).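 Note: plate controls were DMSO plus enzyme for no effect and no enzyme for full effect.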 The procedure, abridged:
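Pin-transferred compounds meet a 15 nM GST-GCK/15 nM FLAG-GKRP/2 uM S6P mix (dispense concentrations). ATP is then added to 0.4 mM final with 5 mM glucose, and the reaction runs 60 min at room temperature. ADP is quantified luminescently.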

Test [20] has the same target. Nature of the test: qHTS assay for inhibitors of recombinant human GCK-GKRP interaction: HTRF assay (AID 743207).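 Note: 0% = DMSO with GCK present and -100% = DMSO wells lacking GCK.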 In outline: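 GST-GCK and FLAG-GKRP (5 nM each) were combined with 2 uM S6P in pH 7.1 Hepes/MgCl2/KCl/DTT buffer, then compound and anti-FLAG XL665/anti-GST K antibodies were added. After 60 min at room temperature, HTRF 665/615 nm emission was read.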

T1 sequence (P35557 whole entry, looked up): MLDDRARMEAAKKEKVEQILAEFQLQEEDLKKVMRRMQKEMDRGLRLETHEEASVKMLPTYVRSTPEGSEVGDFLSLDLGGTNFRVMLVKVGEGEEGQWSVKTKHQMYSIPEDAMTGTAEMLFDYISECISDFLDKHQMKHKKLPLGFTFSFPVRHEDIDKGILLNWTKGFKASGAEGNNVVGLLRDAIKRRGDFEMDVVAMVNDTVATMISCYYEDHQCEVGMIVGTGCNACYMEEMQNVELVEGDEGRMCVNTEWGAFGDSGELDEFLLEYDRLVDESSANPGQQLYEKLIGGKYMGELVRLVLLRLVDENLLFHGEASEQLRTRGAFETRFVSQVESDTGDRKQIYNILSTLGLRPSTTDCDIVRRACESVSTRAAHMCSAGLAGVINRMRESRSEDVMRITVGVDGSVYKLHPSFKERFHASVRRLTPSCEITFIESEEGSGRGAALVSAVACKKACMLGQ
T1 sequence (Q14397 whole entry, looked up): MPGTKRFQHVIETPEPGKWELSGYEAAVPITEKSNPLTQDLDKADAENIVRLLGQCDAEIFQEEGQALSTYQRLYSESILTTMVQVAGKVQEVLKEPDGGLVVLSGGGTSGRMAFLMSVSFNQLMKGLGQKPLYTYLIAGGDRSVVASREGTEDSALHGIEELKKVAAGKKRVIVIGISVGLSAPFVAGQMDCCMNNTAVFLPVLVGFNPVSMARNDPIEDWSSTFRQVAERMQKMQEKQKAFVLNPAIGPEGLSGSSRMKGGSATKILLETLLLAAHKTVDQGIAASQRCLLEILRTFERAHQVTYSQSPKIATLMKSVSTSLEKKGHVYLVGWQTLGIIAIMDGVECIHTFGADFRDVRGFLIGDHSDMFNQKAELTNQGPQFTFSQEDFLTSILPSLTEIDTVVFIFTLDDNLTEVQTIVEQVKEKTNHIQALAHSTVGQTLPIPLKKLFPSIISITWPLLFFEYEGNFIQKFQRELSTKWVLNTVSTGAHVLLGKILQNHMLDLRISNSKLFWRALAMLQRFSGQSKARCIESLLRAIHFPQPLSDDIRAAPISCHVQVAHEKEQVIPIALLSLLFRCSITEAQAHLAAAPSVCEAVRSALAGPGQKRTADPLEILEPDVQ
Sequence of Peroxisome proliferator-activated receptor alpha (Homo sapiens) (Q07869 whole entry, looked up): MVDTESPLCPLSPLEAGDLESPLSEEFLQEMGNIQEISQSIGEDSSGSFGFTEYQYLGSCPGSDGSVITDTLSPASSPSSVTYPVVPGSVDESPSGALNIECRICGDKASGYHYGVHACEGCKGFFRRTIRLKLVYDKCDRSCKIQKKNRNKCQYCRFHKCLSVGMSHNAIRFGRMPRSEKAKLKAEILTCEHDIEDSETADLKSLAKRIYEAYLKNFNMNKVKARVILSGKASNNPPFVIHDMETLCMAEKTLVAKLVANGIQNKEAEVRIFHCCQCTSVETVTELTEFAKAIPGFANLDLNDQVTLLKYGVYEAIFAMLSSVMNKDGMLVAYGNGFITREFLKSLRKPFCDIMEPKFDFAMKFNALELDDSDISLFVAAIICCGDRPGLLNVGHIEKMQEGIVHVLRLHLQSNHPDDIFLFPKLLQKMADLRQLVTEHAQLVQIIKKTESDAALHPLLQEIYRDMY
Sequence of Tyrosine-protein kinase Yes (Homo sapiens) (P07947 whole entry, looked up): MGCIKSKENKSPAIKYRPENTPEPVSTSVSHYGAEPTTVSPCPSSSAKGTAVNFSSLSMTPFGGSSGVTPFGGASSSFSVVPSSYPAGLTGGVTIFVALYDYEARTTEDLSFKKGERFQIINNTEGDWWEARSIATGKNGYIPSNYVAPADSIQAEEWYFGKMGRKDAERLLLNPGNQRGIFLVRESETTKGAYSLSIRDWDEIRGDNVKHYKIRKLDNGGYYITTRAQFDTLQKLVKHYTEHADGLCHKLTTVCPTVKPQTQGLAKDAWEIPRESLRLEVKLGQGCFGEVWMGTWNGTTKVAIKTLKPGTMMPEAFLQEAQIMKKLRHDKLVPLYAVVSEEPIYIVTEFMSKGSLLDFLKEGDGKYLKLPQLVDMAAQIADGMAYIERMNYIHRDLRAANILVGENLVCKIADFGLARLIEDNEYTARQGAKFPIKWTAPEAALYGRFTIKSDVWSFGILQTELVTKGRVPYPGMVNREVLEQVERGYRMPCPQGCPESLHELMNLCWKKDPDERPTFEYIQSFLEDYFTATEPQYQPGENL
Sequence of Arylsulfatase A (Homo sapiens) (P15289 whole entry, looked up): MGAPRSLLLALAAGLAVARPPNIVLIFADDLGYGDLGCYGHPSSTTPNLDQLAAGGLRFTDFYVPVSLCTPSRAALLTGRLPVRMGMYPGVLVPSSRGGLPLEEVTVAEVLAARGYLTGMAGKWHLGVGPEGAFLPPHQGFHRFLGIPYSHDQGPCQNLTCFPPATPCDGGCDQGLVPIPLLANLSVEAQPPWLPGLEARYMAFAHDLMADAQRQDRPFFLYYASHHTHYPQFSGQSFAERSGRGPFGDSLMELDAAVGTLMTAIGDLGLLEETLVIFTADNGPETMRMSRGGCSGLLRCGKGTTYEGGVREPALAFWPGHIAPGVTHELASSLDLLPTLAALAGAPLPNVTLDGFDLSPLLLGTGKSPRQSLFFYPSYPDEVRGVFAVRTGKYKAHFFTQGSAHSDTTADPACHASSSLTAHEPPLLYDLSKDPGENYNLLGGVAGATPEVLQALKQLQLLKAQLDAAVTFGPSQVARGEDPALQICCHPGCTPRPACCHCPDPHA
Sequence of Nuclear receptor ROR-gamma (Homo sapiens) (P51449 whole entry, looked up): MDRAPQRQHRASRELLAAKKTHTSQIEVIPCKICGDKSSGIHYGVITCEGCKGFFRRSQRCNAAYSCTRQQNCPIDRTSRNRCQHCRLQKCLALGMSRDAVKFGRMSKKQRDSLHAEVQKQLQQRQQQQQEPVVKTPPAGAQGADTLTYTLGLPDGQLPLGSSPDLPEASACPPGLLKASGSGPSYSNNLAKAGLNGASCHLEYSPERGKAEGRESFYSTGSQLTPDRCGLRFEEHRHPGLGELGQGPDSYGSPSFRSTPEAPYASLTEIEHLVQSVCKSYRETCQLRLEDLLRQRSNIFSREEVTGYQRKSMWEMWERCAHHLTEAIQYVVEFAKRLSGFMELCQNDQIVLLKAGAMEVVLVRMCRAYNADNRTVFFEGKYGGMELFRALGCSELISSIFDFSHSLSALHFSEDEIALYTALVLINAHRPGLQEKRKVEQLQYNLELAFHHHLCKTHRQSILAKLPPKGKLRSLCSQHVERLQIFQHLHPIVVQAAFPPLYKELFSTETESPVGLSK

With `CCOC(=O)C1=C(O)C(=O)N(Cc2ccccc2)C1`, the Potency entry in test [1] was “inactive”. Further, the max response in test [2] was 44.6% (inactive). This compound registered a remaining parasite growth % (stronger effect = lower value) in test [3] of 34%. Besides, the activity, percent of control in test [4] stood at 82.3%. Also, the remaining proliferation (% of control), lower = more inhibition in test [5] is 67.7%. Moreover, the parasite growth, % of DMSO control in [6] was 74.5%.

With `CCN(CC)CCOc1ccc(Nc2ncc3cc(-c4c(Cl)cccc4Cl)c(=O)n(C)c3n2)cc1`, in test [1], the Potency was 9.72 pM (active). In [3], this compound showed a remaining parasite growth % (stronger effect = lower value) of 0.673%. The activity, percent of control in [4] amounted to 1.4%. Moreover, the remaining proliferation (% of control), lower = more inhibition in [5] is -0.176%. The compound also came in with a parasite growth, % of DMSO control in test [6] of 6.09%.

Take `Cc1ccc(C)c(OCCCC(C)(C)C(=O)O)c1`: the max response is 0.635% (inactive) and 1.7% (inactive) in test [7]; -1.19% (inactive) and -0.256% (inactive) in test [11]; 17.4% (inactive) in [2]; -0.77% (inactive) and -7.02% (inactive) in test [12]. Also, the result in test [8] and in [10] was inactive. The Potency result in test [9] and in test [13] was “inactive” throughout. Also, the parasite growth, % of DMSO control in test [6] was 5.29%.

As for `c1ccc2[nH]c(-c3cscn3)nc2c1`, the max response is -1.63% (inactive) and -0.401% (inactive) in test [7]; -11.8% (inactive) and -19.5% (inactive) in [11]; 16.1% (inactive) in [2]; -17.6% (inactive) and -12.7% (inactive) in test [12]. Further, the compound was classed as inactive in test [8] and in [10]. Also, the Potency result in test [13] is “inactive”. For the same compound, in [6], the parasite growth, % of DMSO control came out at 11.2%.

For the compound `COc1ccc2cc([C@H](C)C(=O)O)ccc2c1`, the Potency result in test [14] and in test [17] was “inactive” throughout. Further, the compound was called inactive in test [15], in test [16], in test [18], in [19] and in test [20]. Further, the max response in test [2] is 18.3% (inactive) and 6.4% (inactive). The same compound registered a parasite growth, % of DMSO control in test [6] of 106%.

Take `Cc1cc(O)c2c(c1)C(=O)c1cc(O)cc(O)c1C2=O`: the max response in [7] is -5.19% (inactive) and -6.73% (inactive); in test [2], 14.5% (inactive). For the same compound, the compound was called inactive in test [15], in test [16], in [10], in test [18], in [19] and in test [20]. Also, the Potency entry in test [17] was “inactive”. The Potency is 44.7 µM (active) in test [12] and 31.6 µM (active) in [13].

In the case of `S=c1nc[nH]c2nc[nH]c12`, the Potency entry in test [1] is “inactive”. The max response in test [2] was 21.9% (inactive) and -4.09% (inactive). The remaining parasite growth % (stronger effect = lower value) in test [3] is 58.5% [at 57.5 µM]. Besides, in [4], the activity, percent of control is 88.8% [at 57.5 µM]. Also, the parasite growth, % of DMSO control in test [6] came to 68.3%.

In the case of `Nc1cccc2c1CN(C1CCC(=O)NC1=O)C2=O` (stereo not given), the Potency entry in test [1] is “inactive”. Besides, in test [2], the max response is 12.8% (inactive) and 1.91% (inactive). The remaining parasite growth % (stronger effect = lower value) in test [3] was 98.3% [at 57.5 µM] and 94.5% [at 57.5 µM]. In addition, in [4], the activity, percent of control is 89.3% [at 57.5 µM] and 104% [at 57.5 µM]. The remaining proliferation (% of control), lower = more inhibition in [5] is 96.8% [at 57.5 µM] and 102% [at 57.5 µM]. Also, in test [6], the parasite growth, % of DMSO control came out at 83.6% [at 57.5 µM].

For `CC(=O)N1CCN(c2ccc(OC[C@H]3CO[C@](Cn4ccnc4)(c4ccc(Cl)cc4Cl)O3)cc2)CC1`, the max response in test [7] was -0.168% (inactive); in test [11] it was -20.7% (inactive). The Potency entry in [14], in test [17], in [9] and in [13] was “inactive” each time. Also, the compound was called inactive in [16], in test [18], in test [19] and in test [20]. In test [6], this compound showed a parasite growth, % of DMSO control of 10.3%.
